# From PubChem
# GDH-TPI inh = inhibits GDH-TPI coupling enzymes, artifact for Mtb FBA screen; GDH-TPI coupled enzyme counterscreen, NADH absorbance; inhibition, % at 4.8 µM; hit rate 1.2% among 360,000; AID 588335;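 further: 0% = DMSO wells and 100% = wells lacking the enzyme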
# CCHF vOTU inh = blocks the CCHF virus ovarian tumor domain protease. CCHFV vOTU protease, Pep-AMC fluorescence. inhibition, % at 11.5 µM. hit rate 0.55% among 370,000. AID 651958; further: 0% = vehicle wells with enzyme and 100% = no enzyme wells
# Mtb betalactam = beta-lactam sensitization of Mtb H37Rv; M. tuberculosis H37Rv growth with meropenem, percent inhibition; inhibition, % at 25 µM; hit rate 0.27% among 330,000; call rule not given here;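 further: growth measured after seven days incubation then overnight dye step; 0% = bacteria only wells and 100% = bacteria with antibiotic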
# RecA splice inh = inhibitors of M. tuberculosis RecA intein splicing. P9WHJ3. cell-free RecA intein splicing, fluorescence. inhibition, % (no concentration beside the values). hit rate 0.75% among 290,000. AID 2221; in the data active means inhibition above about 30%;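 further: 0% = vehicle wells and 100% = reference inhibitor control wells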
# Mtb FBA inh = inhibits M. tuberculosis FBA enzyme. purified M. tuberculosis FBA, fluorescence read-out. P9WQA3. hit rate 2.3% among 360,000. inhibition, % at 1 µM. AID 588726; in the data active means inhibition above about 27%;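 further: 0% = vehicle and 100% = reference inhibitor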
# Target sequence (P9WQA3 whole entry, looked up): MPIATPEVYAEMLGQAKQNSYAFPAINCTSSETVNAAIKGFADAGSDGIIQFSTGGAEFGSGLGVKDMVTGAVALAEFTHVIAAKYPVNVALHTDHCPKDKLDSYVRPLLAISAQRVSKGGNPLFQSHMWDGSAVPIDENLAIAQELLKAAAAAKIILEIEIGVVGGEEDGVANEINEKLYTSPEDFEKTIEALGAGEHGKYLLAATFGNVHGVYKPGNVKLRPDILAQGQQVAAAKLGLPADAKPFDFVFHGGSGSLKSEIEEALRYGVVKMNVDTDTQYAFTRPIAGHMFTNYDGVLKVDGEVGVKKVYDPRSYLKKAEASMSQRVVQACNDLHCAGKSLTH
# Numbers without * were called inactive; i = inactive; . = not tested or not shown; + = active, no number. Rows were chosen to be rich in hits. Some 4.2% of all compounds tested hit in one or more screens of this group. Unless noted, no stated cut-off is given here; in the data, active means inhibition above about 30%; inactive means the rest.
SMILES,GDH-TPI inh,CCHF vOTU inh,Mtb betalactam,RecA splice inh,Mtb FBA inh
Cc1ccc(S(=O)(=O)c2c(N)n(CCN3CCOCC3)c3nc4ccccc4nc23)cc1C,14,-2,-2,-4,15
CCN1CCN(c2ccc(S(=O)(=O)N3CCOCC3)cc2NC(=O)/C=C/c2ccc(OC)c(OC)c2)CC1,34*,-15,6,-1,5
COC(=O)[C@]12C[C@H](CC(=O)N3CCSCC3)C(=O)N(Cc3ccccc3)C1=C[C@H](COCc1ccccc1)O[C@@H]2C,.,-6,.,.,.
O=c1[nH]cc(N=Cc2cc([N+](=O)[O-])ccc2O)c(=O)[nH]1,.,.,6,50*,.
CCCCNC(=O)C(NC(=O)c1ccc(C(F)(F)F)cc1)C(=O)c1ccccc1 (configuration not stated),.,8,.,.,.
C/C(=N/NC(=O)c1sc(NS(=O)(=O)c2ccccc2)nc1C)c1sc(N)nc1C,38*,14,0,1,6
O=c1[nH]c2ccccc2nc1/C=C/c1ccccc1,13,-27,0,-4,10
CN1C(=O)C(c2cn(C)c3ccccc23)(c2cn(C)c3ccccc23)c2ccccc21,.,-5,.,.,.
COc1ccc(C2=NN(c3ccc(C(=O)O)cc3)C(c3ccc(OC)c(OC)c3)C2)cc1 (configuration not stated),35*,-221,2,i,+
CC(C)C[C@H](NC(=O)c1nc[nH]c1C(=O)NC1CCN(C(=O)OC(C)(C)C)CC1)C(=O)OC(C)(C)C,-4,26,3,-1,0
COc1cc(/C=C2/C(=O)N(c3ccc(Br)cc3)N=C2C)cc(OC)c1OC,3,.,.,63*,3
O=C1OCCN1C(=O)[C@H]1[C@H](c2ccc(Cl)cc2)C(c2ccc(F)cc2)=NN1c1ccc(Br)cc1,31*,11,.,.,55*
Cc1ccc(NC(=O)c2sc3nc(N4CCOCC4)c4c(c3c2N)CCCC4)cc1,12,-4,.,.,7
Cc1ccsc1C1Nc2ccccc2-c2nc3ccccc3n21 (configuration not stated),12,-226,2,-11,178*
COc1ccc(C2CC(=O)C(c3ccc(C(F)(F)F)cc3)=CN2Cc2ccccc2)cc1 (configuration not stated),.,22,.,.,.
Fc1ccc(Nc2nnc(-c3ccncc3)s2)cc1Cl,20,-5,.,.,2
CC(C1CC2CCC1C2)n1c(COc2ccccc2F)nnc1SCC(N)=O (configuration not stated),-5,25,-2,-1,+
COc1ccc(-c2cc(C(F)(F)F)n3nc(C(=O)N4CCOCC4)nc3n2)cc1,44*,8,.,0,0
COc1ccc(-c2ccc(C(=S)N3CCN(C(C)=O)CC3)o2)cc1,32*,-8,27,-2,7
CCc1cc(=O)oc2cc(OC(=O)CN3C(=O)NC4(CCCC4)C3=O)ccc12,19,-340,56,-25,+
CC(C)(Cl)C1Cc2cc3ccc(=O)oc3cc2O1 (configuration not stated),26,-115,5,0,167*
Cc1cccc(Cn2c(C(C)O)nc3ccccc32)c1 (configuration not stated),2,-15,6,0,0
CCc1ccc(/C=N/Nc2ncnc3nc[nH]c23)cc1,71*,-5,-6,-3,3
COc1ccc(CCNS(=O)(=O)c2c(C)n[nH]c2C)cc1,.,-5,.,.,.
COc1ccc2c(c1)CC/C(=C\c1ccc(OC)c(Cn3cccn3)c1)C2=O,38*,12,6,24,-2
SMILES,GDH-TPI inh,CCHF vOTU inh,Mtb betalactam,RecA splice inh,Mtb FBA inh
COc1ccc(-c2cc(-c3ccc(O)cc3)nc(N)c2C#N)cc1,4,-4,70,5,49*
CCCCOC(=O)Nc1nnc(CCOCC)s1,47*,6,-6,-2,0
Cc1c(NC(=O)c2cc3c(s2)-c2ccccc2OC3)cccc1[N+](=O)[O-],36*,6,-3,0,0
CCOC(=O)C(=Cc1c[nH]c2ccc(S(=O)(=O)N(C)C)cc12)C(=O)OCC,41*,-14,-12,3,6
Cc1ccc(S(=O)(=O)c2c(N)n(CCCO)c3nc4ccccc4nc23)cc1,21,-145,-7,-16,143*
c1ccc2c(c1)NC1(CCCC1)n1c-2nc2ccccc21,11,-206,-3,.,+
CC(C)CC(=O)Nc1ccc(-c2cn3cccnc3n2)cc1,24,-372,-5,-7,+
Nc1[nH]c(C(=O)c2ccccc2)c(-c2ccccn2)c1C(=O)c1c[nH]c2ccc(F)cc12,.,-3,.,.,.
Cc1ccc(C(=O)/C=C\NCc2ccccc2)cc1,29,5,3,4,1
COc1cc(OC)c2ccc(=O)oc2c1,13,-266,-11,.,+
O=S(=O)(CC1NCc2cc(F)ccc21)NC1CCCC1 (configuration not stated),.,19,.,.,.
C=C(Cl)COc1ccc2c(CCCC)cc(=O)oc2c1,2,8,-6,8,24
C=CCNc1oc(-c2ccc(OC)cc2)nc1C#N,8,-36,7,2,127*
CCOC(=O)[C@@]12CCC3=C1N(CCC3)C(=O)[C@H](CC(=O)NCCc1ccccc1OC)C2,.,1,.,.,.
O=C(Nc1ccc2c(c1)OCCO2)c1cnc2n(c1=O)CCS2,31*,3,-12,-5,-1
CC(=O)N1N=C(c2ccccc2)OC12CCCC2,-2,-6,-7,-3,0
Oc1ccccc1C=Nc1ccccc1-c1nc2ccccc2[nH]1,18,-253,-1,-4,128*
O=c1oc2cc(OCc3ccc([N+](=O)[O-])cc3)ccc2c2c1CCCC2,-3,-8,11,4,1
COC(=O)c1cnc2ccccc2n1,3,8,-1,-3,-1
COc1ccc(/C=N/N=C2\SCC(=O)N2c2c(C)n(C)n(-c3ccccc3)c2=O)cc1OC,41*,11,0,2,-2
CCCCNc1c(-c2cccc(-c3cc(C(C)=O)cs3)c2)nc2cc(C)ccn12,33*,10,19,7,3
CC(C)CNC(=O)OCc1cn(Cc2cccc(C(F)(F)F)c2)nn1,.,5,.,.,.
COc1ccc2nc(C)cc(Nc3ccc(N4CCN(C)CC4)cc3)c2c1,23,2,1,0,-1
COc1ccc(CN2CCc3cc(OC)c(OC)cc3C2)cc1O,1,-3,-9,-1,-1
COc1ccc(OC)c(/C=N/NC(=O)c2cc3c(OC)c(OC)ccc3[nH]2)c1,35*,2,1,2,1
SMILES,GDH-TPI inh,CCHF vOTU inh,Mtb betalactam,RecA splice inh,Mtb FBA inh
O=C(CSc1nnc(-c2ccncc2)n1-c1ccccc1)Nc1ccc2c(c1)OCCO2,.,0,.,.,.
CC(NC(=O)c1cc2c(=O)n3ccccc3nc2n(CC2CCCO2)c1=N)c1ccccc1 (configuration not stated),18,-207,4,.,+
O=C(CCCN1C(=O)c2cccnc2C1=O)Nc1ccc(F)cc1Cl,12,7,3,-3,+
CCCC[C@@H](CCCc1ccc(F)cc1)CCC(=O)N(c1ccccc1)c1ccccc1,.,14,.,.,.
O=c1oc2cc(O)ccc2cc1-c1ccccc1,12,-388,73,i,+
O=C(NC1CCc2ccccc21)c1cc(-c2ccc(Cl)cc2)nc2ccccc12 (configuration not stated),.,-1,.,.,.
